The AC50 is the midpoint of the concentration-response curve, whichever way the signal moves.

Experiment [1] is described as follows: ATG_M_32_CIS: Attagene CIS-FACTORIAL HepG2 Assay for M32 Transcription Factor (Internal Marker) (AID 2282949).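 Further: background control marker of the multiplexed CIS panel rather than a real target.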 To be noted: HepG2 Attagene cis-factorial M32 reporter, mRNA; actives raise or lower the signal. The gist of the method: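 Following 24 h chemical exposure of HepG2 cells transiently expressing cis-promoter reporter constructs, reporter transcript levels were determined by RT-PCR with fluorescent labelling and capillary electrophoresis, then fitted bidirectionally against DMSO.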

Experiment [2] is described as follows: ATG_M_06_CIS: Attagene CIS-FACTORIAL HepG2 Assay for M06 Transcription Factor (Internal Marker) (AID 2282950). Particulars: HepG2 Attagene CIS-FACTORIAL M06 internal marker reporter; actives raise or lower the signal. The procedure, abridged: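 Cells (HepG2, transiently carrying cis-driven reporter units) receive chemical for 24 h before RNA isolation. Reporter cDNA is PCR-amplified, FAM-labelled by primer extension, HpaI-digested and sized on a capillary analyser.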

Experiment [3] concerns the target Hypoxia-inducible factor 1-alpha (Homo sapiens) (UniProt Q16665). Briefly: ATG_HIF1a_CIS: Attagene CIS-FACTORIAL HepG2 Assay for human Hypoxia Inducible Factor 1 (HIF1A) (AID 2282951). Particulars: HepG2 Attagene cis-factorial HIF1a reporter transcription; actives raise or lower the signal. The gist of the method:
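Fluorescence intensity of capillary-separated, 6-FAM-labelled reporter amplicons gives mRNA induction in HepG2 cells carrying transfected cis-promoter reporter units; cells exposed 24 h, responses fitted up or down from DMSO.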

The target in experiment [4] is Hepatocyte nuclear factor 6 (Homo sapiens) (UniProt Q9UBC0). The experiment is described as follows: ATG_HNF6_CIS: Attagene CIS-FACTORIAL HepG2 Assay for human Hepatocyte Nuclear Factor 6 (HNF6) (AID 2282952). Particulars: HepG2 Attagene cis-factorial HNF6 reporter transcription; actives raise or lower the signal. The procedure, abridged: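 HepG2 cells transiently transfected with cis-element-driven multiple reporter transcription units, dosed 24 h; reporter mRNA quantified by RT-PCR, FAM primer extension, HpaI digestion and capillary electrophoresis; bidirectional fit versus DMSO baseline.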

The target of experiment [5] is Heat shock factor protein 1 (Homo sapiens) (UniProt Q00613). The experiment is described as follows: ATG_HSE_CIS: Attagene CIS-FACTORIAL HepG2 Assay for human Heat Shock Transcription Factor 1 (HSE) (AID 2282953). Particulars: HepG2 HSE cis-reporter, Attagene RNA transcription; actives raise or lower the signal. The gist of the method:
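Liver-derived HepG2 cells carry transiently introduced multiple reporter units governed by cis promoters. Reporter RNA measured 24 h post-dose through reverse transcription, PCR amplification, fluorescent labelling and capillary electrophoresis, normalised to DMSO.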

Experiment [6] can be described thus: ATG_MRE_CIS: Attagene CIS-FACTORIAL HepG2 Assay for human Metal Responsive Element (MRE) (AID 2282954). Particulars: HepG2 MRE cis-reporter transcription, Attagene multiplex; actives raise or lower the signal. The gist of the method: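 HepG2 cells transiently transfected with multiple cis-element reporter units measure endogenous MTF1-driven transcription. After 24 h compound exposure, reporter mRNA is quantified by RT-PCR with 6-FAM labelling, HpaI digestion and capillary electrophoresis; bidirectional fits versus DMSO.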

Experiment [7] can be described thus: ATG_PBREM_CIS: Attagene CIS-FACTORIAL HepG2 Assay for human Phenobarbital-responsive Enhancer Module (PBREM) (AID 2282955). Particulars: HepG2 PBREM cis-reporter, Attagene multiplexed transcription; actives raise or lower the signal. The procedure, abridged: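 Cells were transfected with cis-element reporter units and treated for 24 h, after which RNA was extracted and reporter transcripts measured by RT-PCR and capillary electrophoresis.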

In experiment [8] the target is Paired box protein Pax-6 (Homo sapiens) (UniProt P26367). The experiment is described as follows: ATG_Pax6_CIS: Attagene CIS-FACTORIAL HepG2 Assay for human Paired Box 6 (PAX6) (AID 2282956). Particulars: HepG2 CIS-FACTORIAL PAX6 reporter transcription, RNA readout; actives raise or lower the signal. The procedure, abridged: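 Multiplexed cis-reporter HepG2 system; 24 h treatment; reporter mRNA read by RT-PCR/CE fluorescence; bidirectional fit vs DMSO.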

A short description of experiment [9]: ATG_PXRE_CIS: Attagene CIS-FACTORIAL HepG2 Assay for human Pregnane X Receptor Element (PXRE) (AID 2282957). Particulars: HepG2 Attagene CIS-FACTORIAL PXRE reporter, mRNA; actives raise or lower the signal. The gist of the method: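 HepG2 cells transiently transfected with cis-regulated multiple reporter transcription units; endogenous factor activity measured as reporter mRNA 24 h after dosing. RT-PCR, fluorescent primer extension, HpaI digestion, capillary electrophoresis; bidirectional fit versus DMSO baseline.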

Experiment [10] is described as follows: ATG_PPRE_CIS: Attagene CIS-FACTORIAL HepG2 Assay for human Peroxisome Proliferator-activated Response Element (PPRE) (AID 2282958). Particulars: HepG2 PPRE cis-element reporter, Attagene transcription factor profiling; actives raise or lower the signal. The procedure, abridged: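 In this cell-based multiplex, a PPRE cis element drives a reporter sequence in transiently transfected HepG2 cells. Following 24 h treatment, labeled cDNA amplicons are sized and quantified by capillary electrophoresis, with DMSO defining baseline.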

The nature of experiment [11]: ATG_Sox_CIS: Attagene CIS-FACTORIAL HepG2 Assay for human SRY-box transcription factor (SOX) (AID 2282960). Particulars: HepG2 Attagene cis-factorial SOX reporter, mRNA; actives raise or lower the signal. The procedure, abridged: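 Measures mRNA induction of a SOX1-associated reporter in HepG2 after 24 h dosing. Fluorescently labelled RT-PCR fragments are separated by capillary electrophoresis, and gain or loss relative to DMSO control is fitted.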

In experiment [12] the target is Transcription factor Sp1 (Homo sapiens) (UniProt P08047). Briefly: ATG_Sp1_CIS: Attagene CIS-FACTORIAL HepG2 Assay for human Specificity Protein 1 (Sp1) (AID 2282961). To be noted: HepG2 Sp1 cis-reporter transcription, actives raise or lower the signal. The gist of the method: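 Cells: HepG2, transiently transfected with cis-regulated multiplexed reporters. Exposure: 24 h. Detection: reporter transcripts amplified, fluorescently labeled, restriction-digested and sized by capillary electrophoresis. Analysis: bidirectional fit relative to DMSO.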

Experiment [13] in a line: ATG_SREBP_CIS: Attagene CIS-FACTORIAL HepG2 Assay for human Sterol Regulatory Element Binding (SREBP) (AID 2282962). Particulars: HepG2 Attagene cis-factorial SREBP reporter, mRNA; actives raise or lower the signal. The gist of the method: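 mRNA induction of transfected cis-promoter reporters in HepG2 cells, 24 h post-dose. Detection: RT-PCR with 6-FAM-labelled products, HpaI digest, capillary electrophoresis. DMSO served as negative control and baseline.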

Experiment [14] addresses Signal transducer and activator of transcription 3 (Homo sapiens) (UniProt P40763). The experiment is described as follows: ATG_STAT3_CIS: Attagene CIS-FACTORIAL HepG2 Assay for human Signal Transducer and Activator of Transcription 3 (STAT3) (AID 2282963). Particulars: HepG2, Attagene cis-factorial STAT3 reporter transcription; actives raise or lower the signal. The gist of the method:
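HepG2 cells transiently transfected with cis-element-driven multiple reporter transcription units; after 24 h chemical exposure, reporter mRNA measured by RT-PCR, 6-FAM primer-extension labelling, HpaI digestion and capillary electrophoresis. Bidirectional fitting versus DMSO baseline.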

The nature of experiment [15]: ATG_TA_CIS: Attagene CIS-FACTORIAL HepG2 Assay for human TA Basal Promoter (AID 2282964). Particulars: HepG2 Attagene CIS-factorial TA basal promoter reporter; actives raise or lower the signal. The procedure, abridged: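 Background internal-marker endpoint from a 52-component HepG2 cis-reporter panel. Cells treated 24 h; reporter transcripts quantified via RT-PCR and CE fluorescence against DMSO baseline.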

Experiment [16] is described as follows: ATG_TCF_b_cat_CIS: Attagene CIS-FACTORIAL HepG2 Assay for human T-Cell-Factor with beta-catenin (TCF/b-cat) (AID 2282965). To be noted: HepG2 TCF/beta-catenin cis-reporter transcription, actives raise or lower the signal. The gist of the method: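 HepG2 cells transiently transfected with multiple cis-promoter-regulated reporter transcription units, so endogenous transcription factor activity is measured. Reporter mRNA read 24 hours after dosing by RT-PCR, fluorescent labelling and capillary electrophoresis; bidirectional fitting against DMSO.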

The nature of experiment [17]: ATG_TAL_CIS: Attagene CIS-FACTORIAL HepG2 Assay for human TAL Basal Promoter (AID 2282966).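 Further: background control endpoint measuring basal TAL promoter reporter mRNA not a specific factor.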 To be noted: HepG2 Attagene cis-factorial TAL promoter reporter; actives raise or lower the signal. The procedure, abridged: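 HepG2 cells were transiently transfected with promoter-driven multiplexed reporter units and dosed for 24 h. Reporter mRNA was measured by RT-PCR with capillary electrophoresis fluorescence; bidirectional fits used DMSO as baseline, serving as a background control.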

Experiment [18] is described as follows: ATG_TGFb_CIS: Attagene CIS-FACTORIAL HepG2 Assay for human Transforming Growth Factor (TGF) (AID 2282967). Particulars: HepG2 Attagene CIS TGFb reporter, mRNA transcription; actives raise or lower the signal. The gist of the method:
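Liver HepG2 line, cis-factorial reporter panel, 24 h dosing. Quantitation: RT-PCR products labeled with 6-FAM, cut with HpaI, resolved by capillary electrophoresis; DMSO-referenced bidirectional analysis.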

Experiment [19] is described as follows: ATG_VDRE_CIS: Attagene CIS-FACTORIAL HepG2 Assay for human Vitamin D Receptor Element (VDRE) (AID 2282968). Particulars: HepG2 VDRE cis-reporter transcription, actives raise or lower the signal. The gist of the method: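 HepG2 cells transiently transfected with cis-element reporter units, dosed 24 h; reporter mRNA measured by RT-PCR, 6-FAM labeling, HpaI digestion and capillary electrophoresis. Activity fitted bidirectionally against DMSO baseline.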

Experiment [20] in a line: ATG_RORE_CIS: Attagene CIS-FACTORIAL HepG2 Assay for human RAR-related Orphan Receptor Element (RORE) (AID 2282959). Particulars: HepG2 Attagene cis-factorial RORE reporter, mRNA; actives raise or lower the signal. The gist of the method:
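Endogenous factor activity at a cis response element is read as reporter transcript levels in HepG2 cells, 24 h post-dose. Transcripts are quantified by RT-PCR with capillary electrophoresis, and data fitted in both directions against DMSO.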

Activity calls are given as the source filed them. How the source made its calls: active means hit-call score of the fitted dose curve at least 0.9, where 1 is the maximum; inactive means score below 0.9.

Heat shock factor protein 1 (Homo sapiens), sequence (Q00613 whole entry, looked up): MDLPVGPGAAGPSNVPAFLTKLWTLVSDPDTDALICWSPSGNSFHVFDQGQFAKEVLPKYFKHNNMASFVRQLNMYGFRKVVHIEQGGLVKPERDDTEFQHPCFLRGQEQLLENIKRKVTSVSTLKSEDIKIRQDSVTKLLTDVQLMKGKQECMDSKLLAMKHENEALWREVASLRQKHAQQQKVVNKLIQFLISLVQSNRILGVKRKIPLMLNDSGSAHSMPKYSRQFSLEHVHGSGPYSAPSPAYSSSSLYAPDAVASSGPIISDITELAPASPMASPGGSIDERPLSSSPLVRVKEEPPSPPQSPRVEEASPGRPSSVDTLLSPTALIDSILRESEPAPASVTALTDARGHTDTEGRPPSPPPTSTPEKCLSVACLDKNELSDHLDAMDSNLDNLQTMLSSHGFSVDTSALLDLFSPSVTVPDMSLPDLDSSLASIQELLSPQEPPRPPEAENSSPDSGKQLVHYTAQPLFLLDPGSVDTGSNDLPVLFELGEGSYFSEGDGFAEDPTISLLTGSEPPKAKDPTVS
Paired box protein Pax-6 (Homo sapiens), sequence (P26367 whole entry, looked up): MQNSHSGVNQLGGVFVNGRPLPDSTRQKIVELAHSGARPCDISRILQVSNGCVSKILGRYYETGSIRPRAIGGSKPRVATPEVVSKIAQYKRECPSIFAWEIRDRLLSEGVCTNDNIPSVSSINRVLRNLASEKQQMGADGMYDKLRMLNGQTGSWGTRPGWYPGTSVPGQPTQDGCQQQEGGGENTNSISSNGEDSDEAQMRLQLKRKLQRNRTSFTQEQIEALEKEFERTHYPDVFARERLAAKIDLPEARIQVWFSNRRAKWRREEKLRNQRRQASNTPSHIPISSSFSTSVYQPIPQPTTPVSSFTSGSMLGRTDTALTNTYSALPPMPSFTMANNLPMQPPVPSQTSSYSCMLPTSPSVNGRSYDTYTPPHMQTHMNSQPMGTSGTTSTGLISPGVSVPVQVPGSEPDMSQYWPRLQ
Hepatocyte nuclear factor 6 (Homo sapiens), sequence (Q9UBC0 whole entry, looked up): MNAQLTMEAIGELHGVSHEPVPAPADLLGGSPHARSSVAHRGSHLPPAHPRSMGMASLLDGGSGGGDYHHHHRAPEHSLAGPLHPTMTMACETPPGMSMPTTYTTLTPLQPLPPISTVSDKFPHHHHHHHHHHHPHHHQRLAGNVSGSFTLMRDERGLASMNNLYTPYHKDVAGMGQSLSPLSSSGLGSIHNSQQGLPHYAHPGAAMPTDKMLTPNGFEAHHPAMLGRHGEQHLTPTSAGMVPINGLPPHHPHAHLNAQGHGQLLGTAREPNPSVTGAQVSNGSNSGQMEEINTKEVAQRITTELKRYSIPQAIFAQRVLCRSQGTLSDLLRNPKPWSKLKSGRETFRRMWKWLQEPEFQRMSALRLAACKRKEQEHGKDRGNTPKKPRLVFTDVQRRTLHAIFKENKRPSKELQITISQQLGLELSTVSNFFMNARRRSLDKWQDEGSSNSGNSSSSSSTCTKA
Hypoxia-inducible factor 1-alpha (Homo sapiens), sequence (Q16665 whole entry, looked up): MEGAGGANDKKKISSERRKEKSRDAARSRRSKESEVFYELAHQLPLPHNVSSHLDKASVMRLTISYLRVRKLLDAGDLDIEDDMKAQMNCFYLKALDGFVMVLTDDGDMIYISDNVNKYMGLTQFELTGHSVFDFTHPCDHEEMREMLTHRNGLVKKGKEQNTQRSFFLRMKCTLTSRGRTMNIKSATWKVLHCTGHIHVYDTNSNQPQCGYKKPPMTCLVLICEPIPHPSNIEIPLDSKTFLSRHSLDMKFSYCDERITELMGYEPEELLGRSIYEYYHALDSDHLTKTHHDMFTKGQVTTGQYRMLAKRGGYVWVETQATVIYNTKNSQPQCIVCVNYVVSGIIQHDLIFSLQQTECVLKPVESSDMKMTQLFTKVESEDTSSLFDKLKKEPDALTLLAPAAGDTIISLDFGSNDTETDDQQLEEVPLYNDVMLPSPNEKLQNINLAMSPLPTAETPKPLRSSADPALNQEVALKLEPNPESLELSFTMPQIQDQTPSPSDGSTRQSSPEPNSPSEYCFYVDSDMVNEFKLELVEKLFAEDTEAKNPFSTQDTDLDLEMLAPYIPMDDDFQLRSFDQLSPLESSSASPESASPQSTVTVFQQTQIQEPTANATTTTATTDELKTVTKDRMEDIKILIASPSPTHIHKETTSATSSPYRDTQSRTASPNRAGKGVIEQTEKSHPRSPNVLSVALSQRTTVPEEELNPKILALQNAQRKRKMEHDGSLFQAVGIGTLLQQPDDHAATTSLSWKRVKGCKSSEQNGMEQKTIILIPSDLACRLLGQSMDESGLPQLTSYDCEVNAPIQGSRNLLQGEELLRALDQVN
Signal transducer and activator of transcription 3 (Homo sapiens), sequence (P40763 whole entry, looked up): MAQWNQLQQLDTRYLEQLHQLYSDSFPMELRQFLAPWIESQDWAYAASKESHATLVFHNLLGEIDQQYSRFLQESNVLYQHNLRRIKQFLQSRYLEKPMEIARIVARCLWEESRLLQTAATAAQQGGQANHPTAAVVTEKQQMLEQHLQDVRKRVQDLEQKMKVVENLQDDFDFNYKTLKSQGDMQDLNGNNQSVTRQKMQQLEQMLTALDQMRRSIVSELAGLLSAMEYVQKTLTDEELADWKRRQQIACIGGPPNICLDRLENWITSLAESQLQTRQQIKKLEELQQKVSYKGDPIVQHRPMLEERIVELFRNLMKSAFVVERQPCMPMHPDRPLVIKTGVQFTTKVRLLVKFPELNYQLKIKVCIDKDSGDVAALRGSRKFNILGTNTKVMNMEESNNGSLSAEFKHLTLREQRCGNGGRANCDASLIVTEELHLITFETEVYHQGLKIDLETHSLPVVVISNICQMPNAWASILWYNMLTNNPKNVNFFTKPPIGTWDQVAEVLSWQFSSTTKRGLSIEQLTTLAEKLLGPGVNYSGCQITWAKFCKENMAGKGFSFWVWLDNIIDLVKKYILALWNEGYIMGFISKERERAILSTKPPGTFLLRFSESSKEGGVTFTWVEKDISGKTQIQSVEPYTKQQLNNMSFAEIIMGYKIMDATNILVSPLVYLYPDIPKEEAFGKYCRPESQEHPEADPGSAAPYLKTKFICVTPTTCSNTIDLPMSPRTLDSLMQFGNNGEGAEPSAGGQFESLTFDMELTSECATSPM
Transcription factor Sp1 (Homo sapiens), sequence (P08047 whole entry, looked up): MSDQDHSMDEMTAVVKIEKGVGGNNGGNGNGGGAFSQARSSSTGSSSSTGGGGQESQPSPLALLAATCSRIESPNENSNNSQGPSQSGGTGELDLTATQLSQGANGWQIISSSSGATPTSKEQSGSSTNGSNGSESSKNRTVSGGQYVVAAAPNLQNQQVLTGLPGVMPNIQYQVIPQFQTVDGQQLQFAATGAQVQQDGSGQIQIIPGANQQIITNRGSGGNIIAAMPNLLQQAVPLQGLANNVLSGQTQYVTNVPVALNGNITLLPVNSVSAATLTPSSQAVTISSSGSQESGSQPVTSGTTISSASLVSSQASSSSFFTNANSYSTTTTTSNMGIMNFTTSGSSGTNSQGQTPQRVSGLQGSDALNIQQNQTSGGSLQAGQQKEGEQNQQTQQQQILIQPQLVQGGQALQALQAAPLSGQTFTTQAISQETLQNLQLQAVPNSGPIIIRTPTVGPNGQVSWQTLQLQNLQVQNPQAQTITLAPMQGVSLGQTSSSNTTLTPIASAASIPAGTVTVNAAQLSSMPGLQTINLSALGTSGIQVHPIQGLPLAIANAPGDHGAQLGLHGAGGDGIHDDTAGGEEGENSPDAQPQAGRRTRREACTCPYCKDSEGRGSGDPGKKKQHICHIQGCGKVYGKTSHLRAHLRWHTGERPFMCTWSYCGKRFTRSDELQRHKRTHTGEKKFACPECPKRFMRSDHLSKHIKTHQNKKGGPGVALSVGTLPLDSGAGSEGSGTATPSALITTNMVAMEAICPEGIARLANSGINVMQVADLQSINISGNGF

Regarding `COc1nn(C(=O)NS(=O)(=O)c2ccccc2OC(F)(F)F)c(=O)n1C`, the outcome in experiment [1], in experiment [2], in experiment [3], in experiment [4], in [5] and in experiment [6] was inactive. In addition, the result in experiment [7], in experiment [8], in experiment [9], in [10], in experiment [11] and in experiment [12] was inactive. In addition, the outcome in experiment [13], in [14], in experiment [15], in [16], in [17] and in [18] was inactive. The outcome in [19] was inactive.
In the case of `CN(N=O)C(N)=O`, the compound was classed as inactive in experiment [1], in [2], in [3], in [4], in experiment [5] and in experiment [6]. Also, the result in experiment [7], in [8], in [20], in [11], in experiment [12] and in experiment [13] was inactive. The compound was called inactive in [14], in experiment [15], in experiment [16], in experiment [17], in experiment [18] and in experiment [19].
Regarding `O=S(=O)(C(Cl)(Cl)Cl)C(Cl)(Cl)Cl`, the call in experiment [1], in [2], in experiment [3], in experiment [4], in experiment [7] and in experiment [10] was inactive. Moreover, the compound was classed as inactive in [14], in experiment [17] and in [18]. Moreover, the AC50 in experiment [5] is 7.93 µM (active); in experiment [6], 16.5 µM (active); in [8], 16 µM (active); in [9], 11.1 µM (active); in experiment [11], 11.1 µM (active); in [12], 11.1 µM (active). Moreover, the AC50 is 16.8 µM (active) in experiment [13], 16.9 µM (active) in experiment [15], 7.46 µM (active) in experiment [16] and 16.7 µM (active) in experiment [19].
On to `Nc1cccnc1`, for which the call in experiment [1], in [2], in experiment [3], in experiment [4], in [5] and in experiment [6] was inactive. Besides, the result in [7], in [8], in [10], in experiment [20], in experiment [12] and in experiment [14] was inactive. Further, the call in experiment [15], in experiment [16] and in experiment [17] was inactive. In addition, the AC50 was 40.2 µM (active) in experiment [9] and 50.1 µM (active) in experiment [19].
Consider `CC(C)CP(=S)(S)CC(C)C`, for which the result in experiment [1], in experiment [2], in [3], in [4], in experiment [5] and in experiment [6] was inactive. Also, the result in experiment [7], in experiment [8], in [20], in experiment [11], in [12] and in experiment [13] was inactive. For the same compound, the call in experiment [14], in experiment [15], in experiment [17] and in experiment [18] was inactive. For the same compound, the concentration at half-maximal activity (AC50) in experiment [9] was 38.6 µM (active).
For `Nc1nc(N)nc(Cl)n1`, the outcome in [1], in experiment [2], in [3], in experiment [4], in experiment [5] and in experiment [6] was inactive. Besides, the outcome in experiment [7], in [8], in experiment [9], in experiment [20], in experiment [11] and in experiment [12] was inactive. Moreover, the result in [13], in experiment [14], in experiment [15], in [16], in experiment [17] and in experiment [18] was inactive.
Take `Cc1cccc(OP(=O)(Oc2cccc(C)c2)Oc2cccc(C)c2)c1`: the compound was classed as inactive in [1], in experiment [2], in [3], in experiment [4], in [5] and in experiment [6]. Also, the result in experiment [7], in experiment [8], in [10], in [11], in experiment [12] and in experiment [13] was inactive. Besides, the call in [14], in [15], in [16], in experiment [17] and in experiment [18] was inactive. For the same compound, the AC50 in [19] was 4.85 µM (active).
